# Measured values reported in the supplement of paper PMC10849652.
# The full data set covers some 7,900 targets. This sample favours those with a hit. About 0.6% of all pairs of compound and target were hits. Unmarked numbers belong to inactive results.
# What was measured:
# Test in all cases: log2 fold change, soluble protein after heating vs DMSO (PISA); higher = thermal stabilisation; K562 cells, 10 uM, 30 min; active = over 0.2 and 3.5 SD of the protein, either way, in both replicates (recomputed)
# [1] = compound: Cc1ccc(NC(=O)c2ccc(CN3CC[C@H](N(C)C)C3)c(C(F)(F)F)c2)cc1Nc1nccc(-c2cncnc2)n1 [bafetinib]
# In short: (§1)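 Thermal stability values are relative to control samples and come from duplicates. They are expressed as log2 fold changes. For measurement, K562 cells (2×10^6 cells/mL) received 10 μM compound for 30 min, and aliquots were heated for 3 min over 48°C-58°C, pooled, and extracted at 4°C in PBS with 0.5% NP-40. Soluble protein, the supernatant after 21,000xg for 90 min, was quantified by TMTpro 16plex LC-MS/MS with equalised channel sums.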
# [2] = compound: Cc1cccc(CC(=O)N2CCc3c2ccc(-c2cn(C)c4ncnc(N)c24)c3F)n1
# In short: as §1
# [3] = compound: Cc1cn(-c2cc(NC(=O)c3ccc(C)c(Nc4nccc(-c5cccnc5)n4)c3)cc(C(F)(F)F)c2)cn1 [nilotinib]
# In short: as §1
# [4] = compound: Cc1nc(Nc2n[nH]c3c2CN(C(=O)N[C@H](CN(C)C)c2ccccc2)C3(C)C)c2sccc2n1
# In short: as §1
# [5] = compound: Cc1nc(Nc2ncc(C(=O)Nc3c(C)cccc3Cl)s2)cc(N2CCN(CCO)CC2)n1 [dasatinib]
# In short: as §1
# [6] = compound: Cc1ncc(-c2ccnc(Nc3ccc(S(C)(=O)=O)cc3)n2)n1C(C)C
# In short: as §1
# [7] = compound: Cn1cc(-c2ccc3c(c2)CCN3C(=O)Cc2cccc(C(F)(F)F)c2)c2c(N)ncnc21
# In short: as §1
# [8] = compound: Cn1cc(-c2ccc3nnc(C(F)(F)c4ccc5ncccc5c4)n3n2)cn1
# In short: as §1
# [9] = compound: Cn1cncc1[C@@](N)(c1ccc(Cl)cc1)c1ccc2c(c1)c(-c1cccc(Cl)c1)cc(=O)n2C [tipifarnib]
# In short: as §1
# [10] = compound: FC(F)(F)c1ccc(/C=C/c2nc(COc3ccc(CCCCn4ccnn4)cc3)co2)cc1 [mubritinib]
# In short: as §1
# Sequence of UniProt O00483 (O00483 whole entry, looked up): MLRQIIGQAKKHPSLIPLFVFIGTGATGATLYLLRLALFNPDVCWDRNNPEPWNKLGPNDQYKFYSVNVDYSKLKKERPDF
# Sequence of UniProt Q13423 (Q13423 whole entry, looked up): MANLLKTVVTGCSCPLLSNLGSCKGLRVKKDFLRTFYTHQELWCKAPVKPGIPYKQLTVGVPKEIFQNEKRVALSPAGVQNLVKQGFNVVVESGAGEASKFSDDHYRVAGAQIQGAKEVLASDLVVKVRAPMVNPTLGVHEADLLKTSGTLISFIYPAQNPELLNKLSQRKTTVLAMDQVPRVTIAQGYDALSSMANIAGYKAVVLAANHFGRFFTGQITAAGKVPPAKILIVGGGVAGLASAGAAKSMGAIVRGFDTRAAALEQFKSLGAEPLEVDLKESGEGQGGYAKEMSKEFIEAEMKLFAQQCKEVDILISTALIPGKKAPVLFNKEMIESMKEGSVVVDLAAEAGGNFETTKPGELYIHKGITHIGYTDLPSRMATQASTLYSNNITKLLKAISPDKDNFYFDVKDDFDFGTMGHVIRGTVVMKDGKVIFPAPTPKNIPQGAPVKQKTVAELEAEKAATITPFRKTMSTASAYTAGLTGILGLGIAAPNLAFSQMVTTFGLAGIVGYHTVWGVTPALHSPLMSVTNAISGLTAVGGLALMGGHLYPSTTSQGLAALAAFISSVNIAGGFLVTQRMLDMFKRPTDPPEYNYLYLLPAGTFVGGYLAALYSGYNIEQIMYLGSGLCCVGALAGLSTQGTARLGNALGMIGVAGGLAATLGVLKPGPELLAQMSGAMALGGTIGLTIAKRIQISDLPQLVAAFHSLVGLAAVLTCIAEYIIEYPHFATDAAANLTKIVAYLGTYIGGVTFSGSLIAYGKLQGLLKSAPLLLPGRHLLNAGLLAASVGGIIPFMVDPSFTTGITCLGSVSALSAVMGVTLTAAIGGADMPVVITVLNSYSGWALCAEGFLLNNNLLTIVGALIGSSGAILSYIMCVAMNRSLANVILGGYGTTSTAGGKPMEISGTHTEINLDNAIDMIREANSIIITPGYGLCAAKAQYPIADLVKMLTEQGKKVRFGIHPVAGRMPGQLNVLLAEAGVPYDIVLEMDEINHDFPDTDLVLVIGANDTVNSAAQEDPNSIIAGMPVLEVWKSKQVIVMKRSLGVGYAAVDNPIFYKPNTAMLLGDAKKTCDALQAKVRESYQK
# Sequence of UniProt P03905 (P03905 whole entry, looked up): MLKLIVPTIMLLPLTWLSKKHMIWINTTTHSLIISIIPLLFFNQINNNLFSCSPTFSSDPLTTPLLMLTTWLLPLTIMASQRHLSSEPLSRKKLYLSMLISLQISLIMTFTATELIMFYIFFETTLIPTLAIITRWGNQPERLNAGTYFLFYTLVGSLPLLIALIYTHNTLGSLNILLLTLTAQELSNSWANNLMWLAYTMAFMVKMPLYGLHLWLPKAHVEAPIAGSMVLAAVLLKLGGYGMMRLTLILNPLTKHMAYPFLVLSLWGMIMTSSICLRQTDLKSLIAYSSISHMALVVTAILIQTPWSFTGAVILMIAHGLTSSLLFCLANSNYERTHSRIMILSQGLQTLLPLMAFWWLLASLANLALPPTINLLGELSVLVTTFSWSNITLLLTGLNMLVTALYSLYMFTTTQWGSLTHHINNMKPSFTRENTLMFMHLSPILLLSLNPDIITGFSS
# Sequence of UniProt Q9UI09 (Q9UI09 whole entry, looked up): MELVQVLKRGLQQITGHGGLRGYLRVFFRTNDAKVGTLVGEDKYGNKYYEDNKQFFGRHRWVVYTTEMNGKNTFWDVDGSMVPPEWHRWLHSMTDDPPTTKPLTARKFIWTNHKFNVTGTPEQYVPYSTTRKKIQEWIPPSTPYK
# Sequence of UniProt Q9BPX3 (Q9BPX3 whole entry, looked up): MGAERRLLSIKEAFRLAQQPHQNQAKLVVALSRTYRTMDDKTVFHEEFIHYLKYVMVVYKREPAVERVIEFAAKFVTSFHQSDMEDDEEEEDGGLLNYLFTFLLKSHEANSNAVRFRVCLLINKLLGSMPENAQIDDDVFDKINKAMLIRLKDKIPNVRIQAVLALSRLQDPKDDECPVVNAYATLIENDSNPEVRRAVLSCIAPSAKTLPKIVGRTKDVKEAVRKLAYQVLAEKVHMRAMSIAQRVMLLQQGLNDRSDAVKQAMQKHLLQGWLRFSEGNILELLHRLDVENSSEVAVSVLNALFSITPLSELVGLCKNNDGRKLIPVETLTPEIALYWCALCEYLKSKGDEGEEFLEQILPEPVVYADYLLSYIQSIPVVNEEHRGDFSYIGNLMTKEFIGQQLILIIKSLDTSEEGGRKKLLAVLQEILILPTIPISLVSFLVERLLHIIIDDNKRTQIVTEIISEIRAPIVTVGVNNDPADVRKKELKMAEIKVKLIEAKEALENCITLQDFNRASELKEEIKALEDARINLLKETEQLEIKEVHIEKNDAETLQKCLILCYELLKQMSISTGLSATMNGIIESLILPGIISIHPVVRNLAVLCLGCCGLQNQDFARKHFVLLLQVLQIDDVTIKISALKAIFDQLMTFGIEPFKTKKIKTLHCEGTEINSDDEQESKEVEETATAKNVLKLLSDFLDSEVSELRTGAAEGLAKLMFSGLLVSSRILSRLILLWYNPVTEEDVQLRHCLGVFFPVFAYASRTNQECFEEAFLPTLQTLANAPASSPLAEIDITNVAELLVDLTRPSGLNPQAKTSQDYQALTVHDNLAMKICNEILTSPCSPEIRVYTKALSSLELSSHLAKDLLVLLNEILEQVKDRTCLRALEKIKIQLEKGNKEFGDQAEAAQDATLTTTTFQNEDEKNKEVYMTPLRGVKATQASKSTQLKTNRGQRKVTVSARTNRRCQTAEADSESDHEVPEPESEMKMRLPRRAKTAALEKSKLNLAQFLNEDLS
# Sequence of UniProt Q8N6M0 (Q8N6M0 whole entry, looked up): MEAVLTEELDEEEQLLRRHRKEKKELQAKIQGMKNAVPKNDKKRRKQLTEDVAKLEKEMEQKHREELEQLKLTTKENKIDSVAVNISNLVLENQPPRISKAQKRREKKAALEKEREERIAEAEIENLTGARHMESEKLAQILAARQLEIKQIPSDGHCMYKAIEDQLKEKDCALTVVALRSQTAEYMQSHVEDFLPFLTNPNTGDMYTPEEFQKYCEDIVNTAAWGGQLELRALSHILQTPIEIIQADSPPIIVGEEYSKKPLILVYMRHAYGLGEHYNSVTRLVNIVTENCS
# Sequence of UniProt O15118 (O15118 whole entry, looked up): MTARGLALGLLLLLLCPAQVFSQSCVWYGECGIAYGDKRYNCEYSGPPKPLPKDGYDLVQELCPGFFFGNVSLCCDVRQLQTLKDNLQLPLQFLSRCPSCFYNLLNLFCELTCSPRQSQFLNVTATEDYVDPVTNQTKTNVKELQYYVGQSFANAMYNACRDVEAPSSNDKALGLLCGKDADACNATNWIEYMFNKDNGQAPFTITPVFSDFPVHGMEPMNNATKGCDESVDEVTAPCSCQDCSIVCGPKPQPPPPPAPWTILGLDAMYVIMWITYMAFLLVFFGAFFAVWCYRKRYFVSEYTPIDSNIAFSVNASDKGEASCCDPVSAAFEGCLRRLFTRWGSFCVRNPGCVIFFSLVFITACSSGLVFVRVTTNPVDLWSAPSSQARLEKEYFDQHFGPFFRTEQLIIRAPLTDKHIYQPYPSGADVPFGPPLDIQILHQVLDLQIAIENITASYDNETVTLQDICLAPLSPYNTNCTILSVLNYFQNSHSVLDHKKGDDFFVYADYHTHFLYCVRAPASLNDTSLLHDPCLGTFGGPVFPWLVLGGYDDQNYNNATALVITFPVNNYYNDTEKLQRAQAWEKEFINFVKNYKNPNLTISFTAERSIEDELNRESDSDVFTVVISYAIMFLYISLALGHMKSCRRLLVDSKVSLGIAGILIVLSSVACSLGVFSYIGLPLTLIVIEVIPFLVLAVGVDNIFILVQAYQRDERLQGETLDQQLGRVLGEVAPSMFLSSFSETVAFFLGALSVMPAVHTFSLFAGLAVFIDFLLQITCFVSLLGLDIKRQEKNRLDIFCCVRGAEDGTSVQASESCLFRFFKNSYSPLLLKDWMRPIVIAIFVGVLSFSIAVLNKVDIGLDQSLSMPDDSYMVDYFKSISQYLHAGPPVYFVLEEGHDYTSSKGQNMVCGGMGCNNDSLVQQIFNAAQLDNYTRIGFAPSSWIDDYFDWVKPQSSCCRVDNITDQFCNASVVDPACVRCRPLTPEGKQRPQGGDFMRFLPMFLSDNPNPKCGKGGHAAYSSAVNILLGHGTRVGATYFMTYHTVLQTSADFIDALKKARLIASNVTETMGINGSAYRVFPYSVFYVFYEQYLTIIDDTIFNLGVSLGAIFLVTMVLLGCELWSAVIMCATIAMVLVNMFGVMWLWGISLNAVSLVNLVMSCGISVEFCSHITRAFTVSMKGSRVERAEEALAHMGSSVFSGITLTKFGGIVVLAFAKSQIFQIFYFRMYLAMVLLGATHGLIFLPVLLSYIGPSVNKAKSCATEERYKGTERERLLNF
# Sequence of UniProt O75251 (O75251 whole entry, looked up): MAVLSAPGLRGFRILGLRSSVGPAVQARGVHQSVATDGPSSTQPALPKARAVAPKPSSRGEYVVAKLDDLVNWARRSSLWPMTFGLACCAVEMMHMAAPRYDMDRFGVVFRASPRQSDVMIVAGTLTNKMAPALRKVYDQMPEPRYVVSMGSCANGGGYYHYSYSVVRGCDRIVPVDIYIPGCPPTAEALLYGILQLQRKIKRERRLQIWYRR
# Sequence of UniProt O14524 (O14524 whole entry, looked up): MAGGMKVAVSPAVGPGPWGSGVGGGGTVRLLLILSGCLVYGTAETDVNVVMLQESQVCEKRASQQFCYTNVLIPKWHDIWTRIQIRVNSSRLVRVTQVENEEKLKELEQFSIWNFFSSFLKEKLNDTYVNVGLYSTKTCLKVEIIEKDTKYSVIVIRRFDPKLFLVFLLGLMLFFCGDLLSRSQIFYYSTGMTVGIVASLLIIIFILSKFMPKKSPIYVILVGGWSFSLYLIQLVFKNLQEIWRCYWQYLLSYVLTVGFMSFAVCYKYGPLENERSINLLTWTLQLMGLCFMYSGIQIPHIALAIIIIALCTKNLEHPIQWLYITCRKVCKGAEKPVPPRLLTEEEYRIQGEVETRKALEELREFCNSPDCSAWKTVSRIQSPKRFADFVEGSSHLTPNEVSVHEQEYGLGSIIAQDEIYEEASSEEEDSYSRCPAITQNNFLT
Target,log2 fold change [1],log2 fold change [2],log2 fold change [3],log2 fold change [4],log2 fold change [5],log2 fold change [6],log2 fold change [7],log2 fold change [8],log2 fold change [9],log2 fold change [10]
MRFAP1 (UniProt Q9Y605),-0.045,-0.08,-0.174,-0.064,-0.054,0.051,-0.024,0.011,-0.261,-0.075
NDUFS4 (UniProt O43181),-0.083,0.017,0.039,0.015,0.087,-0.047,0.025,-0.049,0.202,0.058
NTMT1 (UniProt Q9BV86),0.009,0.068,0.056,0,-0.036,0.023,0.073,0.076,0.043,0.138
MRPS22 (UniProt P82650),0.233,0.137,-0.21,0.044,-0.024,0.012,0.003,0.017,-0.11,0.15
NBN (UniProt O60934),-0.021,0.031,0.018,-0.198,-0.171,0.048,0.031,0.064,-0.016,0.131
NPC1 (UniProt O15118),-0.211 (active),-0.02,0.024,-0.017,-0.001,0.05,0.004,0.012,0.038,-0.027
NSUN2 (UniProt Q08J23),-0.059,0.056,-0.038,-0.271,-0.146,-0.222,-0.034,-0.053,-0.033,-0.045
NDUFB10 (UniProt O96000),-0.105,-0.11,-0.02,0.026,-0.011,-0.021,0.015,0.081,0.044,0.019
MT-ND4 (UniProt P03905),-0.016,-0.118,0.006,-0.033,-0.009,-0.003,-0.004,-0.045,0.173,0.05
NUDT16 (UniProt Q96DE0),-0.044,-0.035,0,0.015,0.058,-0.049,0.107,0.019,-0.02,0.049
MOV10 (UniProt Q9HCE1),0.068,0,0.035,0.041,0.111,0.068,-0.055,-0.101,0.091,-0.014
NCAPG (UniProt Q9BPX3),0.076,0.06,-0.032,-0.07,-0.085,0.065,-0.016,0.012,-0.142,-0.003
MPP1 (UniProt Q00013),0.043,0.035,0.073,-0.179,-0.086,-0.019,0.047,-0.023,-0.04,0.034
NDUFA4 (UniProt O00483),-0.043,0.014,0.024,0.02,0.032,-0.074,0.039,0.239,0.054,0.018
NEMP1 (UniProt O14524),-0.147,0.065,-0.186,0.004,-0.009,0.003,-0.007,-0.025,0,0.036
NUMA1 (UniProt Q14980),0.121,0.005,0.031,-0.22,0.019,-0.013,-0.194,-0.031,0.086,-0.043
NFE2 (UniProt Q16621),-0.048,-0.13,-0.063,-0.068,-0.016,-0.071,-0.051,-0.08,-0.066,0.026
P4HA2 (UniProt O15460),0.012,-0.007,0.056,0.04,-0.057,-0.008,-0.102,-0.02,0.007,-0.059
NEU1 (UniProt Q99519),-0.212,0.171,-0.051,-0.009,0.019,-0.147,-0.04,0.01,0.072,-0.031
NNT (UniProt Q13423),-0.02,0.056,-0.005,-0.006,-0.02,-0.018,0.071,0.037,-0.034,0.021
OAT (UniProt P04181),-0.038,-0.018,0.036,-0.021,-0.109,-0.073,0.026,0.061,-0.004,0.002
NUDT21 (UniProt O43809),0.074,-0.071,0.033,-0.798 (active),0.031,0.051,0.029,-0.039,-0.007,-0.008
NACC1 (UniProt Q96RE7),-0.03,-0.039,-0.165,-0.109,-0.198,-0.12,-0.041,0.034,-0.084,-0.03
NDUFA12 (UniProt Q9UI09),0,0.089,-0.158,-0.031,-0.107,0.029,0.109,0.062,-0.007,0.326 (active)
OSBP (UniProt P22059),-0.017,0.005,0.123,-0.257 (active),-0.08,-0.067,-0.024,-0.024,-0.085,0.012
MRPS35 (UniProt P82673),0.038,0.115,-0.134,0.088,-0.004,-0.071,-0.039,0.017,0.024,0.091
"NA, A0A096LPI6",-0.076,-0.043,0,-0.007,-0.005,-0.04,-0.003,-0.028,-0.038,0.024
OTUD6B (UniProt Q8N6M0),-0.014,0.105,-0.114,-0.067,-0.142,-0.031,0.044,0.067,-0.039,-0.02
NDUFS7 (UniProt O75251),-0.047,0.06,-0.03,0.021,0.01,-0.007,0.034,0.036,-0.035,0.095
